# From ChEMBL document CHEMBL3988442, “University of Dundee, Small-Polar-MMV Screening Library” (2021)
# For some assays here: Entries with a potency or affinity are not part of this list.
# Assays:
# Design in all cases: scale not given: direction of the effect not stated beside the values
# [1] = molecular target: Protein translocase subunit SecA (Escherichia coli (strain K12)) (UniProt P10408); test: Assay to Identify E. coli SecA ATPase Inhibitors; assay type: functional; settings: 30 µM
# [2] = molecular target: T1, Ubiquitin-activating enzyme e1, putative (Leishmania donovani (strain BPK282A1)) (UniProt E9BSI1); test: Leishmania donovani Ubiquitin Activating Enzyme (LdE1); assay type: functional; settings: 30 µM
# T1 sequence (whole entry): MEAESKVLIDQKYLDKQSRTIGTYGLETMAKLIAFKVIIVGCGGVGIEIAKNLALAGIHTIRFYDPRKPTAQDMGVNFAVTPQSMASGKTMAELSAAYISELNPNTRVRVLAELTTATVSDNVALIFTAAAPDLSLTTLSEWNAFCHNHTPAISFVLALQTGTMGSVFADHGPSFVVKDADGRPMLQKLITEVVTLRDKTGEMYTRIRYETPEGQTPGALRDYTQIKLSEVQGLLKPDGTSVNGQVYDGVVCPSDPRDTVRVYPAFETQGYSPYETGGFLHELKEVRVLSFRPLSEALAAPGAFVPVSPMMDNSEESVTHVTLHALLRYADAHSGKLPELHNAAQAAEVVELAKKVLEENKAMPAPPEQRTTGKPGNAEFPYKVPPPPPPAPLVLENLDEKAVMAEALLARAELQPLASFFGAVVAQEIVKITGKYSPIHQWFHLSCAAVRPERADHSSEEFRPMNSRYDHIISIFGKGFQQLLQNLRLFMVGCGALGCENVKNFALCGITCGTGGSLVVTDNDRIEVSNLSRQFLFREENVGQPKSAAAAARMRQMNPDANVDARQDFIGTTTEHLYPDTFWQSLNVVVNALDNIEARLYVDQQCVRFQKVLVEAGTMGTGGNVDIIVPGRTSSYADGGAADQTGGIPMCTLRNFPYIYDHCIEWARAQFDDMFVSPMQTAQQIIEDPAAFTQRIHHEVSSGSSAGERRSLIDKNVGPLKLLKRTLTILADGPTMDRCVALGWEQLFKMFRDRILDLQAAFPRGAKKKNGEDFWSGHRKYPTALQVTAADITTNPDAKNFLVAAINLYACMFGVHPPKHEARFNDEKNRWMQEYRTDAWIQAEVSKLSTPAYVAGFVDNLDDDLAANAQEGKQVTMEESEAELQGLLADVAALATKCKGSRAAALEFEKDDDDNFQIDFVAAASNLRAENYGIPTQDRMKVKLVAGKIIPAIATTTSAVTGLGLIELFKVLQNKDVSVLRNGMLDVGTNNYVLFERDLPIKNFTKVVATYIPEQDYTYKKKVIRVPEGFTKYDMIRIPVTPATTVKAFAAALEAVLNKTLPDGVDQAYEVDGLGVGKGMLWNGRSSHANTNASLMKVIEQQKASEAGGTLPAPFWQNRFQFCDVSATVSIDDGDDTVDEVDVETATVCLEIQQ
# [3] = molecular target: AMP-activated protein kinase, AMPK (Homo sapiens) (UniProt P54646+O43741+P54619+Q9UGJ0+Q9Y478+Q13131+Q9UGI9); test: AMP-dependent Kinase enzyme assay. An in vitro enzyme assay that detects ADP turnover that is directly proportional to AMPK activity. This uses naive AMPK that is activated during the assay with MK-8722; assay type: functional; settings: 30 µM
# [4] = molecular target: Sialic acid-binding Ig-like lectin 9 (Homo sapiens) (UniProt Q9Y336); test: Hs-Siglec9 ALPHAscreen SOP 20170721; settings: 10 µM
# Trypanosoma cruzi = test: Trypanosoma cruzi phosphomannomutase and mannose-1-phosphate guanylyltransferase assay; assay type: functional; settings: 10 µM
# [5] = molecular target: T2, Arginase-2, mitochondrial (Homo sapiens) (UniProt P78540); test: in vitro enzyme assay to detect the production of urea directly proportional to the activity of Arginase II; assay type: functional; settings: 33.3 µM; note: in the data most compounds retested in dose-response had high values
# T2 sequence (whole entry): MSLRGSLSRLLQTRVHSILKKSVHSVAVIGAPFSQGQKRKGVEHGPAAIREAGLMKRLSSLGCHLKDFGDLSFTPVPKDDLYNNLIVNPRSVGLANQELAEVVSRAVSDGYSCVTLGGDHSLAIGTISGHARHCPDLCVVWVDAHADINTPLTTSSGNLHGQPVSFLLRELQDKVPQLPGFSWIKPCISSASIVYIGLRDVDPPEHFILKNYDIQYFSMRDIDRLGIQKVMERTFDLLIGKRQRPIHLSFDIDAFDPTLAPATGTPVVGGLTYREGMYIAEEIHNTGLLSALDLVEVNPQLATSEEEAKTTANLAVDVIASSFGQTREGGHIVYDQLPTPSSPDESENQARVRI
# [6] = molecular target: T3, Proteasome subunit beta (Trypanosoma cruzi) (UniProt O96673); test: Trypanosoma cruzi proteasome chymotrypsin-like activity (TcProtChymo) assay.; note: in the data most compounds retested in dose-response had high values; assay type: functional; settings: 9.37 µM
# T3 sequence (whole entry): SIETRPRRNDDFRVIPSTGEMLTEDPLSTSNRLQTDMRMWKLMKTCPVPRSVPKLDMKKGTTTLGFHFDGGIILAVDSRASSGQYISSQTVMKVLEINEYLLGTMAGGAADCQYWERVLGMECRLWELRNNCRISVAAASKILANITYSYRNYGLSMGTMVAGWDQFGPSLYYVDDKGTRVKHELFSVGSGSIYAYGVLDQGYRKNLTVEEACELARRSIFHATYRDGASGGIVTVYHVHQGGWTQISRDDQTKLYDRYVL
# Homo sapiens = species on record: Homo sapiens; test: To identify inhibition of the IFN signalling (Jak-Stat) pathway via expression of an eGFP reporter gene under the control of an IFN-stimulated response element (ISRE) containing MxA promoter.; assay type: functional; settings: 30 µM
# [7] = molecular target: T4, Tyrosyl-tRNA synthetase, putative (Trypanosoma cruzi (strain CL Brener)) (UniProt Q4DSP6); test: Trypanosoma cruzi tyrosyl tRNA synthetase (TcYRS) _High Tyrosine SOP; assay type: functional; settings: 30 µM; note: in the data most compounds retested in dose-response had high values
# T4 sequence (whole entry): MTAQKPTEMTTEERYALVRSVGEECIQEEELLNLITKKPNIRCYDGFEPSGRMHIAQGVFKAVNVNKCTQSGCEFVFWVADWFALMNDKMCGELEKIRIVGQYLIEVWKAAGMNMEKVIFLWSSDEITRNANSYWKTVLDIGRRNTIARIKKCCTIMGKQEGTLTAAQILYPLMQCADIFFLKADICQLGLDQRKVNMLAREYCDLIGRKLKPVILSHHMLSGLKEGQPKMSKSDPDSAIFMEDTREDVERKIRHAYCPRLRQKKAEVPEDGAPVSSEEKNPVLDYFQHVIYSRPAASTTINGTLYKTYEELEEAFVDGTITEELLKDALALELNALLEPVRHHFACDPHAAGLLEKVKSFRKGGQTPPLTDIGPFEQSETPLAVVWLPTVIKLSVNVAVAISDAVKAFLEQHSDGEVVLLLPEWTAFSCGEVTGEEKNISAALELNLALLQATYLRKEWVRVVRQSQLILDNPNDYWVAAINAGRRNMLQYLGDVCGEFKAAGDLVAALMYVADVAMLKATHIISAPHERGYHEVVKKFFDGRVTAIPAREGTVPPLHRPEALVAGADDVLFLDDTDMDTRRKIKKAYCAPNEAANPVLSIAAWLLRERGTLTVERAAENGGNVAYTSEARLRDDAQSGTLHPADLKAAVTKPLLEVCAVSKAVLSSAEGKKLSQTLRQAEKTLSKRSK
# [8] = molecular target: T4, Tyrosyl-tRNA synthetase, putative (Trypanosoma cruzi (strain CL Brener)); test: Trypanosoma cruzi tyrosyl tRNA synthetase (TcYRS) SOP; assay type: functional; settings: 30 µM
# [9] = molecular target: Chromo domain-containing protein 1 (Saccharomyces cerevisiae (strain ATCC 204508 / S288c) (Baker's yeast)) (UniProt P32657); test: ScCHD-1 Enzyme Inhibition Assay; assay type: functional; settings: 30 µM; note: in the data most compounds retested in dose-response had high values
# Chain of Chromo domain-containing protein 1 (Saccharomyces cerevisiae (strain ATCC 204508 / S288c) (Baker's yeast)) (P32657 whole entry, the tested form may be a part): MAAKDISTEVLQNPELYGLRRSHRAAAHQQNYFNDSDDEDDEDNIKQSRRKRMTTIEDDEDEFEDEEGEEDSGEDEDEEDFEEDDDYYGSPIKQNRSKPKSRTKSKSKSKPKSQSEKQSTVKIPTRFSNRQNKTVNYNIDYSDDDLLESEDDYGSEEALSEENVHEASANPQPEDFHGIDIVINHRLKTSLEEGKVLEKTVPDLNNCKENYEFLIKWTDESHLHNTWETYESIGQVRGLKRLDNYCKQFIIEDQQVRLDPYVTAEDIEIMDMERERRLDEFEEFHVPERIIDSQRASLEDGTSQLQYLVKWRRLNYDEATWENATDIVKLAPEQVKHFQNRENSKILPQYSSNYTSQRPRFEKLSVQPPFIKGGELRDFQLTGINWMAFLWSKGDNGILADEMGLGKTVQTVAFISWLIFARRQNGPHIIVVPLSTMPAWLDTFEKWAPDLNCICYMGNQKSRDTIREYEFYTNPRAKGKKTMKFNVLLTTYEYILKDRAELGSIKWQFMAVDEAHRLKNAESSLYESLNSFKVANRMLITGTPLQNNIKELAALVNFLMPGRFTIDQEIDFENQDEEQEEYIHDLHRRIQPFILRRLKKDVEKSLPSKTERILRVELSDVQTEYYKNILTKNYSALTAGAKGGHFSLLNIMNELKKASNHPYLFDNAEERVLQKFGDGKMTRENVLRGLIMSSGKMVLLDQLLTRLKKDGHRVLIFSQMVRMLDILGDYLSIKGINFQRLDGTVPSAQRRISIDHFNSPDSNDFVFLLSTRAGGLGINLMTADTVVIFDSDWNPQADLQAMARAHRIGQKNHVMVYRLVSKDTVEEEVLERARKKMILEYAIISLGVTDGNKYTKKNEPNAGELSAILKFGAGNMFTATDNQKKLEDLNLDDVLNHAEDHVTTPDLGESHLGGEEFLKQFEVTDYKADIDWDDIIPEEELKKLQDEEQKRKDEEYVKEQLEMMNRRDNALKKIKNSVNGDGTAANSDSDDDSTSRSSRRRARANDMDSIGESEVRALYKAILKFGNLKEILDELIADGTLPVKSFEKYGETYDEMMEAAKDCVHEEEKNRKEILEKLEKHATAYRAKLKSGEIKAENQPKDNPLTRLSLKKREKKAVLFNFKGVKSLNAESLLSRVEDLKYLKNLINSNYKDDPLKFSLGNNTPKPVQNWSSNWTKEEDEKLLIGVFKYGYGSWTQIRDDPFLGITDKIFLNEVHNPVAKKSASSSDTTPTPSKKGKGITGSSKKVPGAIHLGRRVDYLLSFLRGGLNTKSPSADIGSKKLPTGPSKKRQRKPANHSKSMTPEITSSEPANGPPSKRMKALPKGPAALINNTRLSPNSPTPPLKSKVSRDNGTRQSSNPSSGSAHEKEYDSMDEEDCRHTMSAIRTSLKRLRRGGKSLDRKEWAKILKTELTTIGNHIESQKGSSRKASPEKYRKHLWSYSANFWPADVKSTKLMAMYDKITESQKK
# Chain of Protein translocase subunit SecA (Escherichia coli (strain K12)) (P10408 whole entry): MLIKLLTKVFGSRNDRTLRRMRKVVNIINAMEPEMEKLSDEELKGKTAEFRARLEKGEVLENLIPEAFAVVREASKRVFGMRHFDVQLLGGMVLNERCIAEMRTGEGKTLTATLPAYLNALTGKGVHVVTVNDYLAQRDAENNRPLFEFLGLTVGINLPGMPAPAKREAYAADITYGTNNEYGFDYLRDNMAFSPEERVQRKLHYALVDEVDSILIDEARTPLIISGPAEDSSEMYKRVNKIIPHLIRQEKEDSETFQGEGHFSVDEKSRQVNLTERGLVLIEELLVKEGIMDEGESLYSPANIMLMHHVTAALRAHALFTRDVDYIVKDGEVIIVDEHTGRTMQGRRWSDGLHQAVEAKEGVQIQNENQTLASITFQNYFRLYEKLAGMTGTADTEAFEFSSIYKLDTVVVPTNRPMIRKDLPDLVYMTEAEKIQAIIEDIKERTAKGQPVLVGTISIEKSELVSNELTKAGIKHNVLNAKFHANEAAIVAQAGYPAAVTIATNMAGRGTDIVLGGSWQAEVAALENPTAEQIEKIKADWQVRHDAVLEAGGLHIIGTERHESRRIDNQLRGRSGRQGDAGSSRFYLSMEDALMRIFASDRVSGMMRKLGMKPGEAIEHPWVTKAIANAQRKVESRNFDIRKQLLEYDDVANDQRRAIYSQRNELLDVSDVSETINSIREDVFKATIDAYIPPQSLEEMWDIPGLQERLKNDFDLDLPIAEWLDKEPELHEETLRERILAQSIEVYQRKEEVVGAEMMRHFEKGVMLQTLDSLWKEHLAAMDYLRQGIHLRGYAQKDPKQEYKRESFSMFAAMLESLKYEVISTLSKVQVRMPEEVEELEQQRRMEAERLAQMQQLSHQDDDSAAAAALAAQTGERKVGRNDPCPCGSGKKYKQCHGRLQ
# Chain of Sialic acid-binding Ig-like lectin 9 (Homo sapiens) (Q9Y336 whole entry): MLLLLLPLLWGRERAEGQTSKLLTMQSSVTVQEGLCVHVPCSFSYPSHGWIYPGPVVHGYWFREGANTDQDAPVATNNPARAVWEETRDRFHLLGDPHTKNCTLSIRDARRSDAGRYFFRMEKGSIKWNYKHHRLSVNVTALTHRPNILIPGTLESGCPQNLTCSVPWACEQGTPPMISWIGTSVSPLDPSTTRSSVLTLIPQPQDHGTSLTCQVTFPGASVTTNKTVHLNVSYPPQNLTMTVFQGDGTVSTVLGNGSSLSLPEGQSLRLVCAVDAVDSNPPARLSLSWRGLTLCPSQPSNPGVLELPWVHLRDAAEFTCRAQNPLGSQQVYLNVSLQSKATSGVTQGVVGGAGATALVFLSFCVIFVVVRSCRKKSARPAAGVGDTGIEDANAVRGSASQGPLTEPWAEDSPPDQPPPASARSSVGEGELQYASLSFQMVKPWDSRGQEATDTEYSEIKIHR
SMILES,Percent Effect [1] [%],Percent Effect [2] [%],Percent Effect [3] [%],Percent Effect [4] [%],Percent Effect (Trypanosoma cruzi) [%],Percent Effect [5] [%],Percent Effect [6] [%],Percent Effect (Homo sapiens) [%],Percent Effect [7] [%],Percent Effect [8] [%],Percent Effect [9] [%]
CC(C)S(=O)(=O)NCC1CCCN(C(=O)c2ccc3c(c2)CCC3)C1 (configuration not stated),-5.88,5.48,5.06,-5.74,0.588,-2.27,7.28,16.7,1.07,7.5,-5.72
CN(C(=O)NCCCN1CCCC1)C1CCN(c2ccccc2)C1=O (configuration not stated),5.28,15.8,2.15,-4.7,-7.71,0.766,20.9,24.5,4.41,12.2,-10.3
CN1CCCc2cc(CNC(=O)c3ccc(NC4CC4)nc3)ccc21,-1.41,6.33,52,6.12,-0.923,2.8,0.515,-2.19,6.25,10.1,-6.23
CCS(=O)(=O)CCNC(=O)c1ccc(-c2ccc(C)cc2)cc1F,-3.31,5.2,-1.14,2.26,-2.26,-2.76,14.6,18.8,-14,1.24,2.27
c1cnc(-c2cnc(N3CCSCC3)nc2C2CCCO2)cn1 (configuration not stated),-4.61,6.76,9.87,3.27,-5.53,-1.16,9.98,10.7,1.07,6.49,-13.3
CC(C)N(C)Cc1cnc2n1CCN(CCc1ccccc1)C2,-3.87,5.41,23.2,-2.38,0.586,-2.92,9.04,-8.89,6.93,8.54,0.182
CN(Cc1ccco1)Cc1ccccc1CNC(=O)c1ccc[nH]1,0.847,-10.8,-0.911,10,2.32,14.3,9.31,19.5,3.7,12.2,-4.76
O=C(NCCS(=O)(=O)N1CCc2ccccc21)c1c(O)cc(F)cc1F,-5.35,2.6,-0.496,-10.7,4.41,-6.11,8,4.49,-12.4,0,-23.1
CC(NC(=O)NCC1(O)CCC1)c1ccc(OCC2CC2)c(F)c1 (configuration not stated),-6.25,10.5,0.839,9.9,1.85,-24.9,10.3,14,3.19,7.79,-3.31
O=C(Cc1ccc2c(c1)OCCO2)N1CCCC(n2ccnc2)C1 (configuration not stated),-8.71,5.2,-7.38,-6.56,10.7,-3.58,4.77,2.67,1.91,11.8,-24.2
Cc1oc(-c2nc(C#N)c(N(C)C)o2)cc1S(=O)(=O)N1CCCC1,-3.98,4,-2.67,8.99,2.75,-7.92,17.2,-8.23,1.06,10.3,-0.712
Cc1noc(C)c1CNc1cc(N2CCCC2CO)ncn1 (configuration not stated),-2.84,6.33,-25.2,4.54,1.54,1.5,1.03,-8.87,0,12.7,-23.1
CC(C)COCC1CN(Cc2ccc3c(c2)OCO3)Cc2ncn(C)c21 (configuration not stated),-6.14,-5.41,10.1,2.92,-1.17,-3.75,2.11,29.9,3.96,3.66,0.344
CCOc1cc(C)nc(N2CCN(C(=O)c3ccc[nH]3)CC2)n1,-3.03,2.7,1.91,13.3,-6.59,2.77,3.23,22.2,-0.99,3.66,1.45
COc1c(C2CCCN2CC(=O)Nc2nc(C)cs2)c(C)nn1C (configuration not stated),-0.196,-5.41,-8.37,10.3,4.74,1.29,5.03,5.63,4.95,6.1,0.0954
CCc1nnc2n1CCN(Cc1ccc3c(c1)OCCO3)C2,0.332,18.9,-5.31,-8.03,-3.06,1.29,7.9,28.3,2.97,13.4,-0.119
CC(C)n1cc(CN2CCCN(C(=O)c3nccnc3N)CC2)cn1,-3.12,13.5,-6.54,-11.2,-0.586,5.83,17,21.2,8.91,11,5
O=C(c1cccs1)N1CCC2(C1)c1ccccc1S(=O)(=O)N2CC1CC1 (configuration not stated),-4.28,2.67,12.3,1.53,-0.197,-8.62,2.03,17.7,5.32,6.41,1.11
CCn1cc(C(=O)NC2CCN(S(C)(=O)=O)CC2)c2ccccc21,-3.22,16.2,-3.16,22.3,4.01,0.248,5.41,6.18,2.15,16.1,-6.57
CC(C)(C)NC(=O)NC(=O)CNC(C)(C)c1ccc2c(c1)OCCO2,-5.89,13.5,-6.92,1.3,0.472,-4.01,6.67,11.6,4.43,13.6,-5.2
CC(C)(CNC(=O)CCOc1cccc(F)c1)C(N)=O,-1.29,7.89,1.89,3.39,-7.14,3.06,10.5,12,5.39,12.2,-1.57
COc1ncccc1C(=O)N1CCC(c2nnc(C3CC3)o2)CC1,-1.83,10.4,11.3,3.07,-5.82,16.1,9.75,-6.69,4.23,11.5,-9.2
